Bioassay records deposited in PubChem by National Center for Advancing Translational Sciences (NCATS).
TDP1 cell CPT = DT40-hTDP1 cell growth loss with CPT; 12% of 420,000 active; AID 686979; Potency, µM (highest dose often 46.2 µM), without a hit: at the highest dose activity change, negative = growth inhibition, hits mostly inhibitors; chicken DT40 Tdp1-/-;hTDP1 cells + 20 nM CPT, ATP luminescence, 48 h; note: nearly all actives have a fitted effect of over 55% in size
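Chicken DT40 Tdp1-/- cells stably complemented with human TDP1 were seeded at 400 cells/well in medium containing 20 nM camptothecin, exposed to pin-transferred compounds, and grown at 37 °C for at least 48 hr. Viability was read as ATP luminescence.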
ELG1 DNA repair = inhibitors of ELG1-dependent DNA repair in HEK293T cells. HEK293T ELG1-luciferase reporter, luminescence, 16 h; DNA damage induced by 5-fluorouridine. Potency, µM (titrated, usually from 46.1 µM), for inactives: top-dose activity change, negative = inhibition, hits mostly inhibitors. 2.3% of 330,000 active. AID 504467; note: nearly all actives have a fitted effect of over 55% in size
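Step one: seed 2,000 cells per well. Step two: pin-transfer compound or DMSO alongside 5-fluorouridine. Step three: incubate 16 hr, 37 °C, 5% CO2. Step four: add ONE-Glo, wait 30 min, read luminescence.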
DT40 TDP1 no CPT = qHTS for Inhibitors of human tyrosyl-DNA phosphodiesterase 1 (TDP1): qHTS in cells in absence of CPT; DT40 Tdp1-/- hTDP1 cells, no CPT, ATP luminescence, 48 h; Potency, µM (highest dose often 46.2 µM), without a hit: at the top dose activity change, negative = growth inhibition, usual class: inhibitors; 15% of 420,000 active; AID 686978, 2013; note: nearly all actives have a fitted effect of over 55% in size
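Seeded 400 DT40-hTDP1 cells/well (vehicle DMSO, no 20 nM CPT); pinned compounds; ≥48 hr at 37 °C; CellTiter-Glo luminescence as viability measure.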
VP16 counter = counter-screen for ROR gamma inhibitors: Gal4-VP16 reporter; Drosophila S2 Gal4-VP16 UAS-luciferase, luminescence, 20 h; 3.5% of 310,000 active; Potency, µM (top dose mostly 53.6 µM), for inactives: top-dose activity, negative = inhibition, actives largely listed as inhibitors;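 note: Gal4-VP16 expression switched on by copper sulfate through the metallothionein promoter; nearly all actives have a fitted effect of over 50% in size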
RORg inh = ROR gamma (mouse) transcription inhibition. AID 2551. 5.4% of 310,000 active. Potency, µM (highest dose often 53.6 µM), for the others: top-dose activity change, negative = inhibition, usual class: inhibitors. Drosophila S2 Gal4-RORgamma UAS-luciferase reporter, 20 h. P51450; note: nearly all actives have a fitted effect of over 60% in size
Target sequence (P51450 whole entry, looked up, the tested form may be a part): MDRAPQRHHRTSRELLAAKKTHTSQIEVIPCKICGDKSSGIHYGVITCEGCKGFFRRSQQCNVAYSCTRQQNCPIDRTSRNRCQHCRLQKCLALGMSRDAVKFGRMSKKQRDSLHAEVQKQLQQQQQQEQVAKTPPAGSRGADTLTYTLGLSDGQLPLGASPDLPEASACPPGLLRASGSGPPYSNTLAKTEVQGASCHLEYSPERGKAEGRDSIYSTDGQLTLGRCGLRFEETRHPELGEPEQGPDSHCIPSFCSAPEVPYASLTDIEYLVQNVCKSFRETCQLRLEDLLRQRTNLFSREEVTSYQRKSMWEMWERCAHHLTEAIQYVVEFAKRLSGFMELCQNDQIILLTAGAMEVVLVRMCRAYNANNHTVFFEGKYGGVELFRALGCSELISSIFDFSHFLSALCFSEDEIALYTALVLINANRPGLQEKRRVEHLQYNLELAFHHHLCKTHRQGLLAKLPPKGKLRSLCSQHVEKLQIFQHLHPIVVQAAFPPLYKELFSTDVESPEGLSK
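Using a luciferase readout, inhibitors were identified by reduced reporter activity in Drosophila cells coexpressing a copper-inducible Gal4–ROR gamma fusion and UAS-driven Photinus luciferase, incubated 20 hr after 700 uM copper sulfate.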
ALOX12 inh = ALOX12 (human) lipoxygenase inhibition. 1.1% of 580,000 active. purified 12hLO, xylenol orange hydroperoxide absorbance. P18054. Potency, µM (titrated, usually from 108 µM), inactives show top-dose activity change, negative = inhibition, most hits filed as inhibitors
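Hydroperoxide product was detected by ferrous iron/xylenol orange as the 573 to 405 nm absorbance ratio. Arachidonic acid at 40 uM (final) was turned over for 30 min at room temperature by 150 nM human 12hLO, pH 7.0 Hepes buffer, after 15 min compound preincubation.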
Active calls of the source: *; i = inactive; ? = inconclusive; / = no result shown; [ ] = dose if it differs, or a comment. The list is not random: actives were taken first. Their share in the collection is about 15%. Calls come from the whole dose curve; as a rule, active = well fitted curve in the direction sought with a large enough effect; inconclusive = small, poorly fitted or top-dose-only effect, or another doubt; inactive = no such curve, though single readings can be large; an effect the other way counts as inactive or inconclusive. % is set by controls: 0 for no effect and ±100 for the full control effect; potency is the fitted concentration of half-maximal effect.

SMILES | TDP1 cell CPT | ELG1 DNA repair | DT40 TDP1 no CPT | VP16 counter | RORg inh | ALOX12 inh
CCn1c(/C=C/c2ccccc2Cl)nc2ccccc2c1=O | ? | ? | 16µM* | -13% | -3% | ?
CC(C)Oc1ccc2ccccc2c1CN1C[C@H](O)C[C@H]1C(=O)O | / | / | / | / | / | -7%
COc1ccc(C(=O)N2CCC(N3CC4CCCN4C3=O)CC2)cc1 (configuration not stated) | / | / | / | / | / | -11%
COC(=O)[C@@H]1[C@@H]2C[C@H]3c4[nH]c5cc(OC)ccc5c4CCN3C[C@@H]2C[C@H](OC(=O)c2cc(OC)c(OC)c(OC)c2)[C@H]1OC | / | / | / | -10%[17 µM] | ? | /
O=C(C1CCN(C(=O)N2CC3CC(C2)[C@H]2CCCC(=O)N2C3)CC1)N1CCN(c2ccccn2)CC1 (some centres not stated) | / | / | / | / | / | 34%
COc1cccc2c1OCCCN(C(=O)CC1COCCN1)C2 (configuration not stated) | / | / | / | / | / | 15%
CC1CCC(NC(=O)CN2C(=O)C3CC=CCC3C2=O)CC1 (configuration not stated) | -10% | 24% | 5.8µM* | / | / | -5%
Cc1ccc(NC(=S)Nc2cccc(S(=O)(=O)Nc3c(C)n(C)n(-c4ccccc4)c3=O)c2)cc1 | 9% | -15% | 1% | 4% | 11µM* | ?
CCCn1c(=N)n(CC(=O)c2ccc([N+](=O)[O-])cc2)c2ccccc21 | ? | -14% | 23µM* | -8% | 1.6µM* | ?
CC(C)(C)OC(=O)[C@H](Cc1ccccc1)NC(=O)c1nc[nH]c1C(=O)N[C@@H](CCCCN)C(=O)OC(C)(C)C | ? | 21% | 16µM* | / | / | -17%
CCCCn1cc2c(c1-c1ccccc1Br)c(=O)n(C)c(=O)n2C | 23µM* | / | 16µM* | / | / | ?
O=c1[nH]c(Nc2ccccc2)nc2nccc(-c3ccco3)c12 | / | / | / | / | / | 35µM*
COc1ccc(NC(=O)C2(c3ccccc3)CCCC2)cc1 | -3% | -13% | ? | -15% | 5% | 2%
CCN(CC)c1ncccc1CNC(=O)C1CCOC1 (configuration not stated) | / | / | / | / | / | 116%
C[C@@H](NC(=O)Cn1ccc(NC(=O)OCc2ccccc2)nc1=O)c1cccc2ccccc12 | ? | -5% | ? | / | / | -12%
C/C(=N/NC(=O)CSCc1ccc(Cl)cc1)c1cccc(NC(=O)c2ccccc2)c1 | -21% | ? | -10% | ? | 13% | 2%
O=c1c2ccccc2nc(N/N=C/c2c(O)ccc3ccccc23)n1O | 3.7µM* | ? | 5.2µM* | 13µM* | 0.89µM* | ?
O=C(Nc1ccccn1)c1ccc(C(=O)c2ccccc2)cc1 | -8% | ? | ? | / | / | 1%
COc1ccc(CCNC(=O)c2cc(-c3ccccc3OC)on2)cc1OC | ? | 16µM* | 21µM* | -1% | 7% | 7%
COc1ccc2ccccc2c1/C=N/NC(=O)c1ccc([N+](=O)[O-])cc1 | 0% | -4% | -20% | -6% | -41% | -4%
C[C@H](CO)N1C[C@H](C)[C@H](CN(C)C(=O)Nc2ccc(C(F)(F)F)cc2)Oc2ncc(Br)cc2C1=O | ? | / | ? | / | / | 1%
CC[N+](C)(CC)CC(=O)OCC1C(C)C=C(C)CC1C (configuration not stated) | ? | 5% | 8.2µM* | 0% | 3% | ?
COc1ccc(/C=C/c2cc(C(=O)O)c3ccccc3n2)cc1OC | / | / | / | / | / | 18µM*
CCc1ccc(-c2nc(CN3CCC(C(=O)N4CCN(c5ccccc5)CC4)CC3)c(C)o2)cc1 | ? | ? | 16µM* | -8% | 27% | ?
O=C(Nc1cccc(Br)c1)N1CCC2(CC1)SCC(=O)N2Cc1ccccc1 | / | / | / | / | / | 28%
